Experimental findings from PubChem BioAssay (NCATS) are described below.

Records with an inconclusive call do not appear. Unmarked numbers belong to inactive results. Active and inactive are the calls of the source. Calls follow the shape of the dose curve; as a rule, active = well fitted cell-killing curve with a large enough effect; inconclusive = small, poorly fitted or top-dose-only effect, or effect the other way; inactive = no such curve, though single readings can be large or run the other way.

Test [1] is described as follows: Quantitative High-Throughput drug screen in 47 multiple myeloma cell lines against the NCATS MIPE library collection: FR4_PLB cell viability assay (AID 1918924; also: nearly all actives have a fitted effect of over 35% in size). Summed up: (§1)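 CellTiter-Glo luminescence (ATP) after 48 h compound exposure, 37C/5% CO2; 500 cells/well; MIPE 4.0 approved/investigational drugs pinned in; DMSO = 100%, media only = 0% viability.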
A short description of test [2]: Quantitative High-Throughput drug screen in 47 multiple myeloma cell lines against the NCATS MIPE library collection: EJM_DSMZ cell viability assay (AID 1918926; also: nearly all actives have a fitted effect of over 30% in size). Summed up: (§2)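 Myeloma cell lines, 500 cells per well, exposed to MIPE 4.0 library compounds for 48 h at 37C, 5% CO2. Viability from ATP by CellTiter-Glo luminescence; normalised to DMSO (100%) and media-only (0%) wells.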

The nature of test [3]: Quantitative High-Throughput drug screen in 47 multiple myeloma cell lines against the NCATS MIPE library collection: AMO1_DSMZ cell viability assay (AID 1918927; also: nearly all actives have a fitted effect of over 30% in size). In short, it runs like this: as §2
The nature of test [4]: Quantitative High-Throughput drug screen in 47 multiple myeloma cell lines against the NCATS MIPE library collection: ARP1_JJKsccF8 cell viability assay (AID 1918928; also: nearly all actives have a fitted effect of over 40% in size). Summed up:
(§3)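 Luminescence from CellTiter-Glo, taken after 5 min at room temperature, reports cellular ATP as viability. Cells (500 per well) had been treated 48 h at 37 °C with MIPE 4.0 compounds, scaled between DMSO and medium-only controls.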

A short description of test [5]: Quantitative High-Throughput drug screen in 47 multiple myeloma cell lines against the NCATS MIPE library collection: ARD_JJKsccE7 cell viability assay (AID 1918929). In short, it runs like this: as §2
The nature of test [6]: Quantitative High-Throughput drug screen in 47 multiple myeloma cell lines against the NCATS MIPE library collection: Karpas620_DSMZ cell viability assay (AID 1918959). Also: nearly all actives have a fitted effect of over 30% in size. Summed up:
as §1

The nature of test [7]: Quantitative High-Throughput drug screen in 47 multiple myeloma cell lines against the NCATS MIPE library collection: KMM1_JCRB cell viability assay (AID 1918960). Also: nearly all actives have a fitted effect of over 30% in size.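 As to viability (% of DMSO): 100% = DMSO-treated cells and 0% = medium-only wells.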 Summed up:
as §3

Test [8] can be described thus: Quantitative High-Throughput drug screen in 47 multiple myeloma cell lines against the NCATS MIPE library collection: Delta47_JCRB cell viability assay (AID 1918925; also: nearly all actives have a fitted effect of over 45% in size). Summed up:
as §2
Potency is read from the fitted curve at half-maximal effect.

Take `CC[C@H]1OC(=O)[C@H](C)[C@@H](O[C@H]2C[C@@](C)(OC)[C@@H](O)[C@H](C)O2)[C@H](C)[C@@H](O[C@@H]2O[C@@H](C)C[C@H](N(C)C)[C@@H]2O)[C@](C)(O)C[C@@H](C)C(=O)[C@H](C)[C@@H](O)[C@]1(C)O`: the Potency result in test [1], in test [2], in test [3], in test [4], in test [5] and in test [6] was “inactive” throughout. In addition, the Potency entry in test [7] is “inactive”.
For the compound `COc1cc(OC)c(C=CS(=O)(=O)Cc2ccc(OC)c(NCC(=O)O)c2)c(OC)c1`, the Potency in test [1] is 118 nM (active); in test [8], 148 nM (active); in test [3], 33.2 nM (active); in test [4], 372 nM (active); in test [5], 74.3 nM (active); in test [7], 74.3 nM (active).
On to `CC(=O)OCC(=O)[C@@]12N=C(C)O[C@H]1C[C@H]1[C@@H]3CCC4=CC(=O)C=C[C@]4(C)[C@@H]3[C@@H](O)C[C@@]12C`, for which the Potency entry in test [1], in test [8], in test [2], in test [4] and in test [6] was “inactive” each time. In addition, the Potency in test [5] was 1050 nM (active).
Take `CN1[C@H]2CC(OC(=O)[C@@H](CO)c3ccccc3)C[C@H]1[C@H]1O[C@H]12` (some centres undefined): the Potency entry in test [1], in test [2], in test [3], in test [4], in test [5] and in test [6] was “inactive” each time. For the same compound, in test [7], the Potency entry is “inactive”.
For the compound `CCOC(=O)N1CCN([N+]([O-])=NOc2ccc([N+](=O)[O-])cc2[N+](=O)[O-])CC1`, the Potency in test [1] is 5900 nM (active); in test [2] it was 2640 nM (active); in test [3] it was 10500 nM (active); in test [4], 2960 nM (active); in test [5], 5900 nM (active); in test [6], 5260 nM (active). Moreover, the Potency in test [7] is 10500 nM (active).
In the case of `CC(=O)C1=C(O)C=C2Oc3c(C(C)=O)c(O)c(C)c(O)c3C2(C)C1=O` (centres undefined), the Potency result in test [1], in test [8], in test [2], in test [4] and in test [7] was “inactive” in each case.
Regarding `CN(N=O)C(=O)N[C@H]1C(O)OC(CO)[C@@H](O)[C@H]1O` (some centres undefined), the Potency result in test [1], in test [8], in test [3], in test [4], in test [5] and in test [6] was “inactive” each time. Besides, the Potency result in test [7] was “inactive”.
Take `O=C(O)[C@H](CC(=O)N1C[C@@H]2CCCC[C@H]2C1)Cc1ccccc1`: the Potency entry in test [1], in test [8], in test [2], in test [4] and in test [6] was “inactive” in each case.
With `C=CC(=O)Nc1cccc(Nc2nc(NC3CCC(N(C)C)CC3)nc3c2ncn3C(C)C)c1` (centres undefined), the Potency in test [1] was 235 nM (active); in test [8], 235 nM (active); in test [2], 8.3 nM (active); in test [5], 10.5 nM (active); in test [7] it was 13.2 nM (active).
With `CC(C)(C)[C@H](NC(=O)c1ccc(N)c(Cl)c1)C(=O)N1CCC[C@@H]1C(=O)N[C@H](C#N)CC(=O)O`, the viability (% of DMSO control) in test [1] is 107% [at 3.51 µM]. The values for the viability (% of DMSO) in test [8], in test [6] and in test [7] were 119% [at 3.51 µM], 126% [at 3.51 µM] and 90.2% [at 3.51 µM], respectively. In addition, the viability, % of control in test [2] is 97.8% [at 3.51 µM].
In the case of `Cc1cc(-c2nnc3n2CCCCC3)c(C)n1-c1ccccc1`, the Potency result in test [1], in test [8], in test [3] and in test [4] was “inactive” each time.
`O=C(C=CC=Cc1ccc2c(c1)OCO2)N1CCCCC1`: the Potency entry in test [1], in test [2] and in test [3] was “inactive” each time.
With `Cc1onc(-c2ccccc2)c1C(=O)N[C@@H]1C(=O)N2[C@@H](C(=O)O)C(C)(C)S[C@@H]12`, the Potency result in test [1], in test [2], in test [3], in test [5], in test [6] and in test [7] was “inactive” throughout.
In the case of `C#C[C@]1(O)CC[C@@H]2[C@@H]3CCC4=CC(=O)CC[C@@H]4[C@H]3CC[C@@]21CC`, the Potency result in test [8], in test [2], in test [4] and in test [6] was “inactive” throughout.
For the compound `CC(C)(O)CC[C@@H](O)[C@](C)(O)[C@H]1CC[C@@]2(O)C3=CC(=O)[C@@H]4C[C@@H](O)[C@@H](O)C[C@]4(C)[C@@H]3CC[C@]12C`, the Potency result in test [8], in test [2], in test [3], in test [4], in test [5] and in test [6] was “inactive” in each case. The Potency result in test [7] was “inactive”.
In the case of `COc1ccc2cc([S+]([O-])Cc3ncc(C)c(OC)c3C)nc2c1`, the Potency entry in test [1], in test [2], in test [4] and in test [5] was “inactive” each time.
Regarding `O=c1[nH]c(=O)n([C@H]2C[C@@H](O)[C@@H](CO)O2)cc1C=CBr`, the Potency result in test [8], in test [2], in test [3], in test [4], in test [6] and in test [7] was “inactive” each time.
`COc1cc(C)c(C=CC(C)=CC=CC(C)=CC(=O)O)c(C)c1C`: the Potency entry in test [1], in test [3], in test [4] and in test [5] was “inactive” throughout. The Potency in test [6] was 7430 nM (active).
As for `OC[C@@H](O)[C@@H](O)[C@H](O)[C@@H](O)CO`, the Potency result in test [1], in test [2], in test [4], in test [6] and in test [7] was “inactive” throughout. Moreover, the Potency in test [3] is 5900 nM (active).
With `O=C(NCc1ccccc1)[C@H](Cc1ccccc1)NC(=O)[C@@H]1O[C@@H]1C(=O)NCCc1ccc(O)cc1`, the Potency entry in test [1] is “inactive”. The Potency in test [2] was 83.3 nM (active); in test [3] it was 20900 nM (active); in test [6] it was 26400 nM (active).
As to `CC(=O)ON=C1C(c2c(O)[nH]c3cc(Br)ccc23)=Nc2ccccc21`, the Potency in test [2] was 11800 nM (active); in test [3] it was 1870 nM (active); in test [5] it was 5260 nM (active); in test [6], 4690 nM (active); in test [7], 5900 nM (active).
